PubChem BioAssay AID1159580 (chemical genetic matrix, 2015)
Out of some 5,500 compounds screened, about 2,000 (36%) were called active. Not shown: some 18% with an inconclusive outcome. Cut-off read from the data, not from the text of the source: active = normalized growth mostly below about 0.91 (no sharp cut-off); inconclusive = no clear call, values can overlap the other calls; inactive = mostly above about 0.92. Some of the results follow.

Test: chemical genetic growth profiling, strain panel (AID 1159580);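 note: tested at 20 µM; growth read once vehicle control cultures reached saturation at 30 °C; 1 = growth at the plate median or of vehicle wells; lower values mean less growth of the strain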
Details: growth OD

Measured: normalized growth

Nc1ccc(S(=O)(=O)Nc2cnc3ccccc3n2)cc1
inactive: S. cerevisiae deletion strains, locus YJR075W, strain HOC1, hits give low values 0.982 | S. cerevisiae deletion strains, locus YKL009W, strain mrt4, hits give low values 0.971 | S. cerevisiae deletion strains, locus YKL068W, hits give low values 0.985 | S. cerevisiae deletion strains, locus YKL085W, strain MDH1 (second series), hits give low values 0.98 | S. cerevisiae deletion strains, locus YKL085W, strain MDH1, hits give low values 0.98 | S. cerevisiae deletion strains, locus YKL160W, strain elf1, hits give low values 1.01 | S. cerevisiae deletion strains, locus YKL190W, strain CNB1, hits give low values 0.976 | S. cerevisiae deletion strains, locus YKR001C, strain vps1, hits give low values 0.969 | S. cerevisiae deletion strains, locus YKR026C, strain gcn3, hits give low values 1.02 | S. cerevisiae deletion strains, locus YKR091W, strain srl3, hits give low values 1.01 | S. cerevisiae deletion strains, locus YLL001W, strain dnm1, hits give low values 1.02 | S. cerevisiae deletion strains, locus YLL026W, hits give low values 1.01 | S. cerevisiae deletion strains, locus YLL041C, strain sdh2, hits give low values 1 | S. cerevisiae deletion strains, locus YLR027C, strain aat2, hits give low values 1.01 | S. cerevisiae deletion strains, locus YLR039C, strain RIC1, hits give low values 0.959 | S. cerevisiae deletion strains, locus YLR058C, strain SHM2, hits give low values 0.971 | S. cerevisiae deletion strains, locus YLR102C, strain apc9, hits give low values 0.992 | S. cerevisiae deletion strains, locus YLR113W, strain HOG1, hits give low values 0.967 | S. cerevisiae deletion strains, locus YLR221C, strain rsa3, hits give low values 0.995 | S. cerevisiae deletion strains, locus YLR258W, strain gsy2, hits give low values 1.01 | S. cerevisiae deletion strains, locus YLR262C, strain YPT6 (second series), hits give low values 1.02 | S. cerevisiae deletion strains, locus YLR262C, strain YPT6, hits give low values 0.964 | S. cerevisiae deletion strains, locus YLR268W, strain sec22, hits give low values 0.904 | S. cerevisiae deletion strains, locus YLR320W, strain mms22, hits give low values 1.01 | S. cerevisiae deletion strains, locus YLR330W, strain CHS5, hits give low values 0.995 | S. cerevisiae deletion strains, locus YLR342W, strain FKS1 (second series), hits give low values 1.02 | S. cerevisiae deletion strains, locus YLR342W, strain FKS1, hits give low values 1.01 | S. cerevisiae deletion strains, locus YLR357W, strain rsc2, hits give low values 0.995 | S. cerevisiae deletion strains, locus YLR370C, strain arc18, hits give low values 1.03 | S. cerevisiae deletion strains, locus YLR371W, strain rom2, hits give low values 0.984 | S. cerevisiae deletion strains, locus YLR384C, strain iki3, hits give low values 1.01 | S. cerevisiae deletion strains, locus YLR418C, strain cdc73, hits give low values 0.979 | S. cerevisiae deletion strains, locus YML016C, strain PPZ1, hits give low values 0.996 | S. cerevisiae deletion strains, locus YML032C, strain rad52, hits give low values 0.979 | S. cerevisiae deletion strains, locus YML120C, strain ndi1, hits give low values 1.02 | S. cerevisiae deletion strains, locus YML124C, strain tub3, hits give low values 0.978 | S. cerevisiae deletion strains, locus YMR058W, strain fet3, hits give low values 1.02 | S. cerevisiae deletion strains, locus YMR078C, strain ctf18, hits give low values 0.974 | S. cerevisiae deletion strains, locus YMR125W, strain sto1, hits give low values 1.03 | S. cerevisiae deletion strains, locus YMR129W, hits give low values 1.02 | S. cerevisiae deletion strains, locus YMR205C, strain PFK2, hits give low values 1.02 | S. cerevisiae deletion strains, locus YMR223W, strain ubp8, hits give low values 1 | S. cerevisiae deletion strains, locus YMR231W, strain pep5, hits give low values 1.01 | S. cerevisiae deletion strains, locus YMR263W, strain SAP30, hits give low values 0.978 | S. cerevisiae deletion strains, locus YMR307W, strain GAS1, hits give low values 1.1 | S. cerevisiae deletion strains, locus YNL067W, strain RPL9B, hits give low values 0.977 | S. cerevisiae deletion strains, locus YNL071W, strain lat1, hits give low values 1.02 | S. cerevisiae deletion strains, locus YNL153C, strain GIM3, hits give low values 0.962 | S. cerevisiae deletion strains, locus YNL183C, strain NPR1, hits give low values 0.921 | S. cerevisiae deletion strains, locus YNL209W, strain ssb2, hits give low values 1.02 | S. cerevisiae deletion strains, locus YNL233W, strain BNI4, hits give low values 0.984 | S. cerevisiae deletion strains, locus YNL248C, strain rpa49, hits give low values 1.02 | S. cerevisiae deletion strains, locus YNL250W, strain rad50, hits give low values 0.98 | S. cerevisiae deletion strains, locus YNL271C, strain bni1, hits give low values 0.985 | S. cerevisiae deletion strains, locus YNL298W, strain CLA4, hits give low values 0.988 | S. cerevisiae deletion strains, locus YNL307C, strain MCK1, hits give low values 0.983 | S. cerevisiae deletion strains, locus YNL322C, strain KRE1 (second series), hits give low values 0.997 | S. cerevisiae deletion strains, locus YNL322C, strain KRE1, hits give low values 0.992 | S. cerevisiae deletion strains, locus YNR049C, strain mso1, hits give low values 1.01 | S. cerevisiae deletion strains, locus YNR052C, strain pop2, hits give low values 0.987 | S. cerevisiae deletion strains, locus YOL006C, strain TOP1, hits give low values 0.997 | S. cerevisiae deletion strains, locus YOL012C, strain htz1 1.64 | S. cerevisiae deletion strains, locus YOL147C, strain pex11, hits give low values 0.988 | S. cerevisiae deletion strains, locus YOR001W, strain rrp6, hits give low values 1.02 | S. cerevisiae deletion strains, locus YOR061W, strain CKA2, hits give low values 0.961 | S. cerevisiae deletion strains, locus YOR069W, strain VPS5, hits give low values 0.995 | S. cerevisiae deletion strains, locus YOR070C, strain gyp1, hits give low values 1.01 | S. cerevisiae deletion strains, locus YOR080W, strain dia2, hits give low values 1.02 | S. cerevisiae deletion strains, locus YOR083W, strain WHI5, hits give low values 0.99 | S. cerevisiae deletion strains, locus YOR106W, strain vam3, hits give low values 1.03 | S. cerevisiae deletion strains, locus YOR136W, strain idh2, hits give low values 0.98 | S. cerevisiae deletion strains, locus YOR144C, strain elg1, hits give low values 0.977 | S. cerevisiae deletion strains, locus YOR184W, strain ser1, hits give low values 0.98 | S. cerevisiae deletion strains, locus YOR231W, strain MKK1, hits give low values 0.975 | S. cerevisiae deletion strains, locus YOR265W, strain rbl2, hits give low values 1.01 | S. cerevisiae deletion strains, locus YOR270C, strain vph1, hits give low values 1.02 | S. cerevisiae deletion strains, locus YOR290C, strain snf2, hits give low values 0.998 | S. cerevisiae deletion strains, locus YOR316C, strain cot1, hits give low values 0.969 | S. cerevisiae deletion strains, locus YPL051W, strain arl3, hits give low values 1 | S. cerevisiae deletion strains, locus YPL055C, strain LGE1, hits give low values 0.94 | S. cerevisiae deletion strains, locus YPL078C, strain atp4, hits give low values 1.02 | S. cerevisiae deletion strains, locus YPL106C, strain sse1, hits give low values 1.03 | S. cerevisiae deletion strains, locus YPL240C, strain hsp82, hits give low values 1.02 | S. cerevisiae deletion strains, locus YPL256C, strain CLN2, hits give low values 0.96 | S. cerevisiae deletion strains, locus YPR119W, strain clb2, hits give low values 0.986 | S. cerevisiae deletion strains, locus YPR141C, strain kar3, hits give low values 0.972 | S. cerevisiae deletion strains, locus YPR163C, strain tif3, hits give low values 0.989 | S. cerevisiae deletion strains, locus YPR167C, strain met16, hits give low values 0.987 | S. cerevisiae deletion strains, strain wtn01, hits give low values 0.991 | S. cerevisiae strains, strain wild type, hits give low values 0.986
